Data: PubChem BioAssay (NCI)
The panel holds about 83,000 compounds, 20% with a hit somewhere; the sample as a whole holds those more often.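 Cell lines were cultured in 96-well plates, exposed to a single compound concentration, and assessed for percent growth 48 hours later.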 Unmarked numbers belong to inactive results. The source made the active and inactive calls. How the source made its calls: active means growth percent below 10; inactive means the rest.

How the values were obtained:
Test in all cases: NCI-60 one-dose screen, 48 h (100 = growth as untreated, 0 = no growth, -100 = all killed)
NCI-H23 lung = settings: 10 µM unless noted
NCI-H322M lung = settings: 10 µM unless noted
HOP-62 NSCLC = settings: 10 µM unless noted
NCI-H460 lung = settings: 10 µM unless noted
NCI-H522 lung = settings: 10 µM
A549/ATCC NSCLC = settings: 10 µM unless noted
786-0 renal = settings: 10 µM unless noted
COLO 205 colon = settings: 10 µM unless noted
DU-145 prostate = settings: 10 µM unless noted
K-562 leukemia = settings: 10 µM unless noted
MALME-3M melanoma = settings: 10 µM unless noted
MDA-MB-231 breast = settings: 10 µM unless noted
RXF 393 renal = settings: 10 µM unless noted
SF-268 CNS = settings: 10 µM unless noted
SF-295 CNS = settings: 10 µM unless noted
SF-539 CNS = settings: 10 µM unless noted
UACC-257 melanoma = settings: 10 µM unless noted
M14 melanoma = settings: 10 µM unless noted

Row | SMILES | growth (NCI-H23 lung) | growth (NCI-H322M lung) | growth (HOP-62 NSCLC) | growth (NCI-H460 lung) | growth (NCI-H522 lung) | growth (A549/ATCC NSCLC) | growth (786-0 renal) | growth (COLO 205 colon) | growth (DU-145 prostate) | growth (K-562 leukemia) | growth (MALME-3M melanoma) | growth (MDA-MB-231 breast) | growth (RXF 393 renal) | growth (SF-268 CNS) | growth (SF-295 CNS) | growth (SF-539 CNS) | growth (UACC-257 melanoma) | growth (M14 melanoma)
1 | COc1ccc(OC)c(C2C(C#N)=C(N)Oc3cc(O)ccc32)c1 (centres undefined) | 88% | 102% | 97.4% | 108% | 80.3% | 97.1% | 96.7% | 101% | 107% | 83.4% | 85.9% | 99% | 92.1% | 98.2% | 83.3% | 104% | 99.9% | 100%
2 | Cc1c(NCC(=O)Nc2nc3ccccc3[nH]2)c(=O)n(-c2ccccc2)n1C | 94.9% | 105% | 107% | 99.6% | 100% | 97% | 104% | 110% | 112% | 101% | 98.4% | 99.3% | 102% | 103% | 109% | 97.7% | 94.4% | 105%
3 | COc1ccc(Nc2nc(NCCNc3ccnc4cc(Cl)ccc34)nc(N3CCOCC3)n2)cc1 | 82.3% | 74.5% | 92.2% | 37.2% | – | 70.9% | 57.2% | -37.2% (active) | 67.7% | 6.77% (active) | -80.2% (active) | 25.2% | – | 58.3% | – | 38.1% | – | 19.9%
4 | CS(=O)(=O)Nc1cccc(C(=O)NCc2ccc(N3CCOCC3)cc2)c1 | 104% | 112% | 107% | 109% | – | 119% | 101% | 112% | 103% | 92.4% | 111% | 121% | – | 97.9% | – | 103% | – | 99.2%
5 | N#Cc1ccc(C(F)(F)F)nc1N1CCC(C(=O)Nc2ccc(Cl)cc2)CC1 | 72% | 71.1% | 69% | 34.1% | – | 53.2% | 70.4% | 85.9% | 86.6% | 49.3% | 94.2% | 95.7% | – | 89% | 65.5% | 100% | – | 75.2%
6 | O=C1CN2CCC1C/C2=C\c1ccnc2c(Cl)cccc12 (centres undefined) | 92.2% | 102% | 82% | 116% | 88.9% | 107% | 103% | 98% | 111% | 95.7% | 112% | 90.1% | 107% | 101% | 91.2% | 110% | 95.2% | 103%
7 | O=C1/C(=C/c2ccc(Cl)cc2)N=C(c2ccccc2)N1CCc1cccs1 | 61.4% | 82.2% | 108% | 23.3% | 23% | 30.6% | 50.9% | 100% | 48.4% | 62.3% | 65% | 64.8% | 69.9% | 74.7% | 51.5% | 40.3% | 56.3% | 42.2%
8 | COC(=O)[C@@H]1CCCN1C(=O)[C@@H]1CCCN1C(=O)[C@@H](Cc1c[nH]c2ccccc12)NC(=S)Nc1cc(C(F)(F)F)cc(C(F)(F)F)c1 | 74.2% | 75.8% | 83.3% | 51.6% | 73.2% | 56.4% | 69.8% | 16.8% | 80.5% | 15.4% | 60.4% | 53.2% | 47.5% | 58% | – | 89.4% | 72.3% | 61.1%
9 | O=[N+]([O-])c1cc2c(cc1Br)-c1ccccc1C2 | 84.7% | 115% | 81.4% | 102% | 77.6% | 90.9% | 88.4% | – | 113% | 95.6% | 110% | 90.8% | 99.5% | 98.1% | 93.4% | 101% | 98.8% | 78.7%
10 | CN1CCc2c(c3ccccc3c3ccccc23)C1 | 74.2% | 51.4% | 45.8% | 27.7% | 48.7% | – | 49.8% | 22.2% | 45.7% | 27.1% | 53.4% | 59.6% | – | 39.1% | 45.1% | 50.8% | 37.6% | 56.2%
11 | CN([N-]C(=O)CC(=O)[N-]N(C)C(=S)c1ccccc1)C(=S)c1ccccc1.[Cu+2] | -73.8% (active) | -95.8% (active) | -98.6% (active) | -35.4% (active) | -93.4% (active) | -54.9% (active) | -72% (active) | -83.4% (active) | -74.1% (active) | -29.7% (active) | -90.3% (active) | -89.5% (active) | -91.8% (active) | -67.3% (active) | – | -69.3% (active) | -92.9% (active) | -58.2% (active)
12 | O=C1C(N2CCOCC2)=Cc2cccc3cccc1c23 | 100% | 111% | 89% | 93.2% | 89.4% | 88.5% | 103% | 93.7% | 104% | 30.8% | 113% | 106% | 99.3% | 93.8% | 112% | 97.5% | 101% | 104%
13 | Oc1ccc(Cl)cc1CNc1nc2ccccc2[nH]1 | 65.2% | 101% | 82.7% | -33.9% (active) | 62% | -14.1% (active) | 60.7% | – | -50.6% (active) | -50.4% (active) | -56.4% (active) | -24.1% (active) | 51.7% | -39.7% (active) | – | -50.9% (active) | -63.4% (active) | -49.1% (active)
14 | CCCOC(=O)c1ccc2c(c1)[N+](=O)C(C(=O)c1ccccc1)=C(C(F)(F)F)[N+]2=O | -75.6% (active) | -91.7% (active) | -96.5% (active) | -69.9% (active) | -92.6% (active) | -88.1% (active) | -81.2% (active) | -92.3% (active) | -97.2% (active) | -74% (active) | -73.7% (active) | -90.4% (active) | -93.2% (active) | -81.4% (active) | – | -95% (active) | -94.2% (active) | -70.3% (active)
15 | CC1=CN2C(=NC3=C(CCCC/C3=C\c3ccccc3)C2c2ccccc2)S1 (centres undefined) | 101% | 101% | 103% | 107% | – | 108% | 105% | 122% | 108% | 98.2% | 89% | 103% | – | 96.9% | 79.1% | 92.3% | – | 107%
16 | COc1ccc(CSc2nc3cc(OC)c(OC)cc3c(=O)n2-c2ccc(Cl)cc2)cc1 | 102% | 105% | 104% | 103% | – | 103% | 103% | – | 109% | 93% | 107% | 99.9% | – | 101% | – | 95.9% | – | 106%
17 | CC1SC(c2ccc(Cl)cc2)N(CCc2cccs2)C1=O (centres undefined) | -0.245% (active) | 21.7% | 15.2% | -24.4% (active) | -48.9% (active) | 1.08% (active) | -49.4% (active) | – | – | 7.81% (active) | -32.8% (active) | -4.43% (active) | -35.7% (active) | 14.3% | -2.2% (active) | -49.7% (active) | -28.7% (active) | -12.8% (active)
18 | CCN(c1ccc(C(=O)N2CCN(c3ccccc3)CC2)cc1)S(C)(=O)=O | 103% | 102% | 104% | 108% | – | 105% | 101% | 113% | 108% | 96.4% | 94.2% | 119% | – | 98.7% | – | 103% | – | 104%
19 | O=C1C=CC(=O)N1CCCCCCCCCCN1C(=O)C=CC1=O | 85.2% | 109% | 88.7% | 96.1% | -60.7% (active) | 97.4% | 88.7% | 65.7% | 80.1% | 5.56% (active) | 70% | 104% | 76.6% | 103% | 73.7% | 91.1% | 76.1% | 77.8%
